In PubChem BioAssay AID687001 (Broad Institute, 2013):
Measured potencies and affinities stand elsewhere. The source made the active and inactive calls.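 The calls were made as follows: active = signal-lowering compounds whose fitted half-maximal concentration is at or below twice the top tested dose in every run; inconclusive = runs disagree, flat 30 to 70% inhibition, or poor curve fit; inactive = the rest.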

biological target: Protein S100-A4 (Homo sapiens) (UniProt P26447); assay: human S100A4 peptide interaction inhibition curves – biochemical, fluorescence polarization, cherry-picked hits, dose response (AID 687001); conditions: FP, S100A4/TAMRA-myosin IIA peptide binding; series mostly up to 11 µM
Sequence (P26447 whole entry, looked up): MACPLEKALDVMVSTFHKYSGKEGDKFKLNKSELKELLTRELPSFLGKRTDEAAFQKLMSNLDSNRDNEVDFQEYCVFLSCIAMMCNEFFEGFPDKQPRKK

outcome, inactive:
Cc1cc(C(=O)N/N=C/c2ccccn2)c2ccccc2n1
COC(=O)CCCC1=CC2=C(c3ccccc3)C(=O)C(C)(OC(=O)C3CCCC3)C(=O)C2=CN1Cc1ccc2c(c1)OCO2 (stereo not drawn)
CC(C)c1ccc(/C=C(\NC(=O)c2ccccc2)C(=O)NCCCn2ccnc2)cc1
COc1ccccc1N1CC(C(=O)Nc2ccc(C)c(S(=O)(=O)N3CCOCC3)c2)CC1=O (stereo not drawn)
CC(=O)N1CC(C)Oc2ccc(S(=O)(=O)NC(CC(=O)O)c3ccccc3)cc21 (stereo not drawn)
COc1ccc(C(=O)O)cc1S(=O)(=O)Nc1ccccc1-c1ccccc1
O=C(c1ccccc1F)N1CC(=O)N2[C@@H](CO)[C@H](c3ccc(C#Cc4ccccc4)cc3)[C@@H]2C1
COc1ccc(CN2CCC(C(=O)Nc3ccc(Oc4cccnc4)cc3)CC2)c(C)c1C
COc1nnc(-c2ccc(C)c(S(N)(=O)=O)c2)c2ccccc12
Nc1nnc(COc2ccc(Br)cc2Br)s1
NC(=O)c1cc(S(=O)(=O)Nc2cccc(Cl)c2)cs1
CCCN1CCCCC(NC(=O)c2c(F)cccc2F)C1=O (stereo not drawn)
COc1ccccc1Nc1cc(C)nc(Nc2ccccc2OC)n1
COc1ccc(S(=O)(=O)NCC2CCCN(Cc3cccc(C(C)=O)c3)C2)cc1 (stereo not drawn)
COC(=O)CCC(C)C1CCC2C3CCC4CC(O)CCC4(C)C3=CC(=O)C12C (stereo not drawn)
Cc1cc(Br)ccc1NC(=O)CN(C)C(=O)c1ccc(-n2cncn2)c([N+](=O)[O-])c1
C[C@H](CO)N1C[C@H](C)[C@H](CN(C)Cc2ccncc2)Oc2c(NC(=O)C3CC3)cccc2C1=O
CCOc1ccccc1N
COc1ccc(CN2C[C@H](O)COC[C@@H]3O[C@@H](CC(=O)N(C)C)CC[C@H]32)cc1
C=CCn1c(C)nnc1SCC(=O)Nc1ccccc1C(=O)NC1CC1
CCOC(=O)c1c(S(=O)(=O)N2CCCC(C(=O)Nc3ccc(C)cn3)C2)c(C)n(C)c1C (stereo not drawn)
C[C@@H]1CCCCO[C@@H](CN(C)C(=O)Cc2ccccc2)[C@H](C)CN([C@@H](C)CO)C(=O)c2cc(NC(=O)Nc3ccc4c(c3)OCO4)ccc2O1
CCn1c(=O)c2ccccc2n2c(SCC(N)=O)nnc12
C[C@H]1CCCCO[C@H](CN(C)C(=O)Nc2ccc(C(F)(F)F)cc2)[C@@H](C)CN([C@@H](C)CO)C(=O)c2cc(NS(=O)(=O)c3ccccc3)ccc2O1
O=C(CNC(=O)c1ccco1)NNC(=O)c1ccc(Br)cc1
O=C1C2C3C=CC(C2C(=O)N1CCO)C1C(=O)N(CCO)C(=O)C31 (stereo not drawn)
Cc1ccccc1CN1CCC(n2nccc2NC(=O)CCOc2ccccc2)CC1
O=C1[C@H]2[C@@H](c3ccc(F)cc3)N3C(=O)N(c4cccc(Br)c4)C(=O)[C@@]3(Cc3ccccc3)[C@H]2C(=O)N1C1CCCCC1
Cc1ccccc1S(=O)(=O)N(C)C[C@@H]1OCc2cnnn2CCCC(=O)N([C@@H](C)CO)C[C@H]1C
CN(C)S(=O)(=O)c1ccc(Cl)c(C(=O)NNC(=O)Cn2ccc(C(F)(F)F)n2)c1
CC(=O)Nc1ccccc1-c1nc2cc(C#N)c(C#N)cc2[nH]c1=O
COc1ccc(-c2ccc3c(c2)O[C@H](CN(C)Cc2cccnc2)[C@@H](C)CN([C@H](C)CO)S3(=O)=O)cc1
CC(C)=CC(=O)O[C@@H]1Cc2cc3ccc(=O)oc3cc2OC1(C)C
Cc1ccc(F)cc1NC(=O)CN1C(=O)NC(C)(c2ccc3c(c2)OCCO3)C1=O (stereo not drawn)
Cc1ccc(S(=O)(=O)N[C@H]2C=C[C@@H](CC(=O)NC3CCCCC3)O[C@@H]2CO)cc1
COc1ccc(C(=O)N(C)C2(C)CCS(=O)(=O)C2)cc1OC (stereo not drawn)
CCOc1ccc(NC(=O)CSc2nccn(-c3ccc4c(c3)OCCO4)c2=O)cc1
Cc1cc2ccccc2n1CCNC(=O)Cc1cccc2ccccc12
